This note sets out measurements from PubChem BioAssay (Tox21).

Assay [1] can be described thus: qHTS assay to identify aromatase inhibitors - cell viability counter screen (AID 743084).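 Also: cells stimulated with testosterone during compound exposure; nearly all actives have a fitted effect of over 55% in size.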 Also: potency is read from the fitted curve at half-maximal effect.
Assay [2] has as its target Aryl hydrocarbon receptor (Homo sapiens) (UniProt P35869). Kind of assay: qHTS assay to identify small molecule that activate the aryl hydrocarbon receptor (AhR) signaling pathway (AID 743085). Also: nearly all actives have a fitted effect of over 15% in size. Also: potency is read from the fitted curve at half-maximal effect.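 As to activation: HG2L7.5c1 human HepG2 liver cells with stably integrated DRE-driven firefly reporter; series mostly up to about 70 µM.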 The method in brief: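 Compounds were tested in HepG2 hepatocellular carcinoma cells harbouring a stably integrated luciferase gene under control of 20 DREs. Increased reporter signal after 24 h treatment at 37C was taken as AhR activation.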

The nature of assay [3]: qHTS assay to identify small molecule that activate the aryl hydrocarbon receptor (AhR) signaling pathway - cell viability counter screen (AID 743086).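 Also: HepG2 liver cells carrying the AhR DRE luciferase reporter; series mostly up to about 70 µM; nearly all actives have a fitted effect of over 45% in size.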 The method in brief: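 HepG2-AhR-luc (HG2L7.5c1) cells, 4000/well, treated 24 h at 37 C with compound; viability measured as CellTiter-Fluor fluorescence after 30 min in the same wells as the luciferase read.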
In assay [4] the target is Peroxisome proliferator-activated receptor gamma (Homo sapiens) (UniProt P37231). Kind of assay: qHTS assay to identify small molecule agonists of the peroxisome proliferator-activated receptor gamma (PPARg) signaling pathway (AID 743094; active = well fitted activation curve with a large enough effect in the signal ratio in the repeat runs, not every such curve was filed as active; the % refers to the signal ratio). In short, it runs like this: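 Fluorescence-based beta-lactamase readout in HEK293H PPARg UAS-bla cells after 17 h compound exposure (37C) and 1 h B/G FRET substrate incubation at room temperature.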

For assay [5] the target is unchanged. Kind of assay: qHTS assay to identify small molecule antagonists of the peroxisome proliferator-activated receptor gamma (PPARg) signaling pathway (AID 743191; calls by dose curve; also: nearly all actives have a fitted effect of over 30% in size; also: potency is read from the fitted curve at half-maximal effect). In short, it runs like this: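 GeneBLAzer PPARg UAS-bla HEK293H cells, 5 h post-plating, exposed to compounds 17 h at 37C. LiveBLAzer B/G FRET substrate added for 1 h at room temperature; beta-lactamase reporter read by fluorescence intensity.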

The nature of assay [6]: qHTS assay to identify small molecule antagonists of the peroxisome proliferator-activated receptor gamma (PPARg) signaling pathway - cell viability counter screen (AID 743194). Also: nearly all actives have a fitted effect of over 55% in size. The method in brief:
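Cytotoxicity counter screen in PPARg-bla HEK293H cells, same wells as reporter assay. Compounds plus 50 nM rosiglitazone (final) for 17 h at 37 C, then viability read by CellTiter-Glo luminescence.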

Assay [7] in a line: qHTS assay for small molecule agonists of the antioxidant response element (ARE) signaling pathway (AID 743202; active = well fitted activation curve with a large enough effect in the signal ratio in the repeat runs, not every such curve was filed as active; the % refers to the signal ratio). The method in brief:
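HepG2 ARE-bla reporter line, 2,000 cells/well; 5 h preincubation 37 C/5% CO2; compound (DMSO) 16 h 37 C; B/G FRET substrate 2 h RT; fluorescence intensity.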

The nature of assay [8]: qHTS assay for small molecule agonists of the antioxidant response element (ARE) signaling pathway - cell viability counter screen (AID 743203; calls by dose curve; also: nearly all actives have a fitted effect of over 55% in size). The method in brief: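 Parallel cytotoxicity read-out for the ARE-bla screen: HepG2 reporter cells, 16 hrs with compounds, then CellTiter-Glo luminescence.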
Assay [9] is described as follows: qHTS assay for small molecule activators of the heat shock response signaling pathway - cell viability counter screen (AID 743209). Also: nearly all actives have a fitted effect of over 50% in size. In short, it runs like this:
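To flag cytotoxic compounds, HSE-bla HeLa cells plated at 1500 cells/well were dosed for 5 h at 37 C, followed by the reporter FRET read and then CellTiter-Glo, with luminescence recorded 30 min after reagent addition.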

The nature of assay [10]: qHTS assay for small molecule activators of the heat shock response signaling pathway (AID 743210; active = well fitted activation curve with a large enough effect in the signal ratio in the repeat runs, with a control signal flat, not every such curve was filed as active; the % refers to the signal ratio; also: potency is read from the fitted curve at half-maximal effect; as to activation: series mostly up to about 63 µM). The method in brief: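 Beta-lactamase reporter read-out: FRET substrate fluorescence after 2.5 h at RT, following 5 h compound treatment at 37 C of HeLa cells carrying HSE-driven bla reporter; quantitative HTS format.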

Where “and” joins values, the source holds several entries; their conditions need not be identical. Equal entries are not always repeated. Inconclusive results are not listed. More than one record can exist for a structure, and the calls need not agree. Calls of active or inactive are those of the source. Unless noted, calls follow the shape of the dose curve; as a rule, active = well fitted curve in the direction sought with a large enough effect in the repeat runs; inconclusive = weak or mixed curves; inactive = no such curve, though single readings can be large; an effect the other way counts as inactive or inconclusive.

Sequence of Aryl hydrocarbon receptor (Homo sapiens) (P35869 whole entry, looked up): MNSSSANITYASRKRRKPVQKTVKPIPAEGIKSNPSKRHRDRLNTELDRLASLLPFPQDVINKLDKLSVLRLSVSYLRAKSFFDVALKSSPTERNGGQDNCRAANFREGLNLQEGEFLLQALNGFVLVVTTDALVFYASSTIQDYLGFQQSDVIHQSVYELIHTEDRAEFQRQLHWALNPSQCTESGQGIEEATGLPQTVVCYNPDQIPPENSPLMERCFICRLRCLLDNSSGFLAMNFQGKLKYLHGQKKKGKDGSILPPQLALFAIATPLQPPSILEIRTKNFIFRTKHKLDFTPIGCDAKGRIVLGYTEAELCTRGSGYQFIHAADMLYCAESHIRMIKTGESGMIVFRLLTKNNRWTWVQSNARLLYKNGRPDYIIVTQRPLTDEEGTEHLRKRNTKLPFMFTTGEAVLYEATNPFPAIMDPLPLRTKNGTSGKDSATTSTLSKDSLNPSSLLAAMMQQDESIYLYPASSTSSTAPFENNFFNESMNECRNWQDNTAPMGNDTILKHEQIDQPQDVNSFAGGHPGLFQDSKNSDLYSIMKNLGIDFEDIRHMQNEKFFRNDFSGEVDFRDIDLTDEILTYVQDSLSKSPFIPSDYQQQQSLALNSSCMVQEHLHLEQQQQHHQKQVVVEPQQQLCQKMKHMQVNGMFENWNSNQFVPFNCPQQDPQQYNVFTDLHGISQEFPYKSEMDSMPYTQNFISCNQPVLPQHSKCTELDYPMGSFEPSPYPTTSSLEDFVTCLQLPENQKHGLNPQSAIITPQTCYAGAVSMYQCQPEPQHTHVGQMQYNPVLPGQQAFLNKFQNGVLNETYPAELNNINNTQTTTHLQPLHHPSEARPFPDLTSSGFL
Sequence of Peroxisome proliferator-activated receptor gamma (Homo sapiens) (P37231 whole entry, looked up): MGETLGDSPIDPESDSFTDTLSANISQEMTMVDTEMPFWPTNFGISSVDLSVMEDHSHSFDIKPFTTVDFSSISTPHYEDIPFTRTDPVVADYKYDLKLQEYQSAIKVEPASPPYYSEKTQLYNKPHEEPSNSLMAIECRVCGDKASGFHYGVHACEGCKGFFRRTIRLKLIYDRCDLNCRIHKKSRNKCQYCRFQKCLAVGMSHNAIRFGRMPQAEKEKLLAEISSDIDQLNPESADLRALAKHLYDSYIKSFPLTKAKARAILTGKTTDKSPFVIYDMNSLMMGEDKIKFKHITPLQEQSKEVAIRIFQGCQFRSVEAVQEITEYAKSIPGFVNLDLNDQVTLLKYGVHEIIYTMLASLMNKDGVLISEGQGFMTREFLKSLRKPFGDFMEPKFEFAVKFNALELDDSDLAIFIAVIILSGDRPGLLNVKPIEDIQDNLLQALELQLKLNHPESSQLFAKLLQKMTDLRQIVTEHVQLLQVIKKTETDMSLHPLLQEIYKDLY

As to `FC(F)(F)c1ccc(Cl)cc1`, the Potency entry in [1], in assay [2], in assay [5], in assay [7], in assay [8] and in assay [9] was “inactive” in each case. Besides, the Potency entry in assay [10] is “inactive”. For the same compound, the outcome in [3], in assay [4] and in assay [6] was inactive.
On to `C=C(C)C(=O)OCC(CC)CCCC` (stereo unspecified), for which the Potency entry in assay [1], in assay [2], in assay [5], in assay [7], in [8] and in [9] was “inactive” each time. In assay [10], the Potency entry is “inactive”. The compound was called inactive in assay [3], in assay [4] and in [6].
For the compound `CN(C)NC(=O)CCC(=O)O`, the Potency result in assay [1], in assay [2], in [5], in assay [7], in [8] and in [9] was “inactive” in each case. Moreover, in [10], the Potency entry was “inactive”. Moreover, the compound was classed as inactive in assay [3], in assay [4] and in [6].
As for `Cl[C@H]1OCCO[C@@H]1Cl`, the Potency entry in assay [1], in assay [2], in assay [5], in assay [7], in assay [8] and in assay [9] was “inactive” throughout. Moreover, in [10], the Potency entry is “inactive”. Besides, the compound was called inactive in assay [3], in assay [4] and in assay [6].
Take `CC(=O)/C=C/c1ccccc1`: the Potency entry in assay [1], in assay [2], in assay [5], in [7], in [8] and in assay [9] was “inactive” throughout. In [10], the Potency result was “inactive”. For the same compound, the compound was classed as inactive in [3], in [4] and in assay [6].
As for `N#Cc1ccccn1`, the Potency result in assay [1], in assay [2], in assay [5], in assay [7], in assay [8] and in [9] was “inactive” in each case. Also, the call in assay [3], in assay [4] and in assay [6] was inactive.
In the case of `O=C(O)CCCc1ccc(N(CCCl)CCCl)cc1`, the Potency entry in assay [1] was “inactive and 30.6 µM (active)”. Moreover, the Potency result in assay [2], in [5], in assay [7], in assay [8], in assay [9] and in [10] was “inactive” each time. Moreover, the result in [3], in assay [4] and in assay [6] was inactive.
`Nc1cc(Cl)cc(Cl)c1`: the Potency result in assay [1], in [2], in [7], in assay [8], in assay [9] and in assay [10] was “inactive” each time. Further, the result in assay [3] and in [4] was inactive.
Take `CNC(=O)O/N=C/C(C)(C)S(C)=O` (stereo unspecified): the Potency entry in [1], in assay [5], in [7], in assay [8], in [9] and in [10] was “inactive” throughout. Moreover, the compound was classed as inactive in assay [3] and in [4].
Regarding `CNC(=O)Oc1cccc2ccccc12`, the Potency entry in [1], in assay [8], in assay [9] and in assay [10] was “inactive” in each case. Also, in [2], the Potency was 5.31 µM (active) and 54 µM (active) and 27.3 µM (active). Besides, the compound was classed as inactive in assay [3] and in assay [6].
Consider `Nc1ccc([As](=O)(O)O)cc1`, for which the Potency result in assay [1], in assay [5], in assay [7], in assay [8], in assay [9] and in assay [10] was “inactive” each time. Moreover, the result in assay [3], in [4] and in assay [6] was inactive.
With `[N-]=[N+]=CC(=O)OC[C@H](N)C(=O)O`, in assay [3], the compound was classed as inactive. Further, the Potency entry in assay [7], in assay [8] and in [9] was “inactive” in each case.
On to `Cc1cccc(N)c1`, for which the Potency entry in [1], in assay [5], in assay [7], in [8], in [9] and in assay [10] was “inactive” in each case. The result in [3], in [4] and in assay [6] was inactive.
As to `CN1C(=O)CCS(=O)(=O)C1c1ccc(Cl)cc1` (stereo unspecified), the Potency result in assay [1], in [2], in assay [7], in assay [8], in assay [9] and in [10] was “inactive” each time. The result in assay [3] was inactive.
For `Nc1cccc(Cl)c1`, the Potency entry in assay [1], in [5], in assay [7], in assay [8] and in [9] was “inactive” throughout. The compound was classed as inactive in assay [3] and in assay [4].
In the case of `CSc1nnc(C(C)(C)C)c(=O)n1N`, the compound was called inactive in [3] and in [6]. The Potency entry in [7], in assay [8], in assay [9] and in assay [10] was “inactive” throughout.
Turning to `CCCCCCCCCCCCCCCCCC(=O)O`, the Potency result in assay [1], in assay [7], in assay [8] and in assay [9] was “inactive” throughout. Moreover, the compound was called inactive in assay [3].
Turning to `C=CC(=O)OCC(CC)CCCC` (stereo unspecified), the Potency entry in [1], in [2], in assay [7], in assay [8], in assay [9] and in assay [10] was “inactive” in each case. Also, in [3], the compound was called inactive.
Turning to `O=C(O)C1C(C(=O)O)C2(Cl)C(Cl)=C(Cl)C1(Cl)C2(Cl)Cl` (stereo unspecified), the Potency result in assay [1], in assay [2], in assay [7], in [8], in [9] and in [10] was “inactive” throughout. Further, the result in [3] and in assay [6] was inactive.
Regarding `CN(C)CCC#N`, the Potency result in assay [1], in assay [5], in [7], in assay [8], in [9] and in assay [10] was “inactive” throughout. For the same compound, the result in [3], in [4] and in [6] was inactive.
As to `OCCCCO`, the Potency entry in assay [1], in assay [2], in assay [7], in assay [8], in assay [9] and in assay [10] was “inactive” throughout. The call in [3] and in assay [6] was inactive.
As for `Cc1cc(Cl)ccc1OC(C)C(=O)O` (stereo unspecified), the Potency result in assay [1], in assay [2], in assay [5], in assay [7], in [8] and in [9] was “inactive” in each case. Also, the Potency entry in [10] was “inactive”. Also, the compound was classed as inactive in assay [3] and in [6].
For `O=[N+]([O-])c1ccc(Cl)cc1`, the Potency entry in assay [1], in assay [2], in assay [7], in [8], in assay [9] and in assay [10] was “inactive” in each case. Besides, the result in [3] was inactive.
Consider `Sc1ccccc1`, for which the Potency result in assay [1], in assay [2], in assay [7], in [8] and in assay [9] was “inactive” throughout. In addition, the compound was classed as inactive in assay [3]. Also, in [10], the Potency was 44.3 µM (active) and inactive.
As for `CCOc1ccc(N)cc1`, the Potency result in [1], in [8], in assay [9] and in [10] was “inactive” throughout. Besides, the Potency in [2] is 48.7 µM (active) and inactive. Besides, the compound was called inactive in assay [3].
As for `NNc1ccccc1`, the Potency entry in assay [1], in assay [7], in [8], in assay [9] and in [10] was “inactive” in each case. The result in assay [3] and in [4] was inactive. The Potency in assay [5] was 13.8 µM (active) and inactive.
`Cc1ccccc1N`: the Potency result in assay [1], in assay [2], in assay [7], in assay [8], in assay [9] and in assay [10] was “inactive” each time. For the same compound, the call in assay [3] was inactive.
Consider `C[C@]12CC[C@H](O)CC1=CC[C@@H]1[C@@H]2CC[C@]2(C)C(=O)CC[C@@H]12`, for which the Potency result in assay [1], in assay [2], in assay [8], in assay [9] and in assay [10] was “inactive” throughout. The outcome in assay [3] and in assay [4] was inactive.
With `CC(C)(C)C(=O)CCl`, the Potency result in assay [1], in assay [5], in assay [7], in assay [8], in assay [9] and in assay [10] was “inactive” throughout. Also, the result in assay [3], in assay [4] and in assay [6] was inactive.
